Test results as given in PubChem BioAssay (EPA / NIEHS).
Records with an inconclusive call do not appear. Activity calls are given as the source filed them. Rule for the calls: active = hit-call score of the fitted dose curve at least 0.9, where 1 is the maximum; inconclusive = response in the unintended direction; inactive = score below 0.9.

Assay: Tanguay_ZF_120hpf_BRAI_legacy: (Legacy) Oregon State University Tanguay Lab 120 Hour Post-fertilization zebrafish Assay for Brain Malformation (AID 2283641)
Outline: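 Wild-type 5D larvae, static waterborne exposure to 120 hpf, 28C, 0.64% v/v DMSO. Brightfield scoring of brain defects, binary; dead embryos excluded. Positive ctrl 5uM trimethyltin chloride.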

| Compound | outcome | AC50 |
| --- | --- | --- |
| CCCCCCCCCCCCCCC | inactive |  |
| Cc1[nH]nc2c1N=C(c1ccccc1Cl)c1cc([N+](=O)[O-])ccc1N2 | inactive |  |
| CCCCCCCCCCCCOS(=O)(=O)O | inactive |  |
| CN(Cc1cnc2nc(N)nc(N)c2n1)c1ccc(C(=O)N[C@@H](CCC(=O)O)C(=O)O)cc1 | inactive |  |
| CCC(C)c1ccccc1O (configuration not stated) | inactive |  |
| CCCCC=O |  | 54.8 µM (active) |
| CCCCC(CC)C(=O)O (configuration not stated) | inactive |  |
| OCC(CO)(CBr)CBr | inactive |  |
| N=C(N)c1ccc(OCCCCCOc2ccc(C(=N)N)cc2)cc1 | inactive |  |
| CC(=O)Nc1ccc(O)cc1 | inactive |  |

Assay: Tanguay_ZF_120hpf_SOMI_legacy: (Legacy) Oregon State University Tanguay Lab 120 Hour Post-fertilization zebrafish Assay for Somite Malformation (AID 2283647)
Outline: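 Read-out: presence or absence of somite malformation in 120 hpf larvae, gain-of-signal relative to DMSO baseline. Embryos lacked chorion (pronase, 4 hpf) and were exposed statically from 6 hpf at 28C; dead larvae not scored.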

| Compound | outcome |
| --- | --- |
| CCCCCCCCCCCCCCC | inactive |
| Cc1[nH]nc2c1N=C(c1ccccc1Cl)c1cc([N+](=O)[O-])ccc1N2 | inactive |
| CCCCCCCCCCCCOS(=O)(=O)O | inactive |
| CN(Cc1cnc2nc(N)nc(N)c2n1)c1ccc(C(=O)N[C@@H](CCC(=O)O)C(=O)O)cc1 | inactive |
| CN(C)CCOC(c1ccccc1)c1ccccc1 | inactive |
| O=C1NS(=O)(=O)c2ccccc21 | inactive |
| CCC(C)c1ccccc1O (configuration not stated) | inactive |
| CCCCC=O | inactive |
| OCC(CO)(CBr)CBr | inactive |
| CC(=O)Nc1ccc(O)cc1 | inactive |

Assay: Tanguay_ZF_120hpf_PFIN_legacy: (Legacy) Oregon State University Tanguay Lab 120 Hour Post-fertilization zebrafish Assay for Pectoral Fin Malformation (AID 2283648);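 note: each larva judged yes or no for fin defect by brightfield with dead larvae skipped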
Outline: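 Dechorionated Tropical 5D wild-type zebrafish embryos, one per well, statically exposed from 6 to 120 hpf at 28C with 0.64% DMSO final. Pectoral fin malformation scored present/absent by brightfield at 120 hpf; not scored in dead embryos.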

| Compound | outcome |
| --- | --- |
| CCCCCCCCCCCCCCC | inactive |
| Cc1[nH]nc2c1N=C(c1ccccc1Cl)c1cc([N+](=O)[O-])ccc1N2 | inactive |
| CCCCCCCCCCCCOS(=O)(=O)O | inactive |
| CN(Cc1cnc2nc(N)nc(N)c2n1)c1ccc(C(=O)N[C@@H](CCC(=O)O)C(=O)O)cc1 | inactive |
| CS(=O)(=O)c1ccc([C@@H](CC2CCCC2)C(=O)Nc2cnccn2)cc1Cl | inactive |
| O=C1NS(=O)(=O)c2ccccc21 | inactive |
| CCC(C)c1ccccc1O (configuration not stated) | inactive |
| CCCCC=O | inactive |
| CCCCC(CC)C(=O)O (configuration not stated) | inactive |
| OCC(CO)(CBr)CBr | inactive |
| CC(=O)Nc1ccc(O)cc1 | inactive |

Assay: Tanguay_ZF_120hpf_CFIN_legacy: (Legacy) Oregon State University Tanguay Lab 120 Hour Post-fertilization zebrafish Assay for Caudal Fin Malformation (AID 2283649)
Outline: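 Binary presence or absence of caudal fin malformation at 120 hpf, read by brightfield microscopy, with DMSO as baseline. Larvae came from 5D wild-type embryos exposed statically from 6 hpf at 28C after pronase dechorionation.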

| Compound | outcome | AC50 |
| --- | --- | --- |
| CCCCCCCCCCCCCCC | inactive |  |
| Cc1[nH]nc2c1N=C(c1ccccc1Cl)c1cc([N+](=O)[O-])ccc1N2 | inactive |  |
| CCCCCCCCCCCCOS(=O)(=O)O | inactive |  |
| CN(Cc1cnc2nc(N)nc(N)c2n1)c1ccc(C(=O)N[C@@H](CCC(=O)O)C(=O)O)cc1 | inactive |  |
| CN(C)CCOC(c1ccccc1)c1ccccc1 |  | 14.1 µM (active) |
| CS(=O)(=O)c1ccc([C@@H](CC2CCCC2)C(=O)Nc2cnccn2)cc1Cl | inactive |  |
| O=C1NS(=O)(=O)c2ccccc21 | inactive |  |
| CCC(C)c1ccccc1O (configuration not stated) | inactive |  |
| OCC(CO)(CBr)CBr | inactive |  |
| CC(=O)Nc1ccc(O)cc1 | inactive |  |

Assay: Tanguay_ZF_120hpf_PIG_legacy: (Legacy) Oregon State University Tanguay Lab 120 Hour Post-fertilization zebrafish Assay for Pigmentation Malformation (AID 2283650)
Outline: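 Dechorionated Tropical 5D wild-type embryos, one per well from 6 hpf, statically exposed at 28C in the dark until 120 hpf, 0.64% DMSO final. Pigmentation scored present/absent by brightfield microscopy; dead embryos not scored; fitted versus DMSO.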

| Compound | outcome |
| --- | --- |
| Cc1[nH]nc2c1N=C(c1ccccc1Cl)c1cc([N+](=O)[O-])ccc1N2 | inactive |
| CCCCCCCCCCCCOS(=O)(=O)O | inactive |
| CN(Cc1cnc2nc(N)nc(N)c2n1)c1ccc(C(=O)N[C@@H](CCC(=O)O)C(=O)O)cc1 | inactive |
| CN(C)CCOC(c1ccccc1)c1ccccc1 | inactive |
| CS(=O)(=O)c1ccc([C@@H](CC2CCCC2)C(=O)Nc2cnccn2)cc1Cl | inactive |
| O=C1NS(=O)(=O)c2ccccc21 | inactive |
| CCC(C)c1ccccc1O (configuration not stated) | inactive |
| CCCCC(CC)C(=O)O (configuration not stated) | inactive |
| OCC(CO)(CBr)CBr | inactive |
| N=C(N)c1ccc(OCCCCCOc2ccc(C(=N)N)cc2)cc1 | inactive |
| CC(=O)Nc1ccc(O)cc1 | inactive |
